Source: PubChem BioAssay (National Center for Advancing Translational Sciences (NCATS))
ATXN2 expr inh = Primary qHTS for Inhibitors of ATXN expression | HEK-293 ATXN2-luciferase reporter, luminescence, 24 h | 360,000 tested, 0.72% active | Potency, µM (series often up to 57 µM), without a hit: at the highest dose activity change, negative = inhibition, hits mostly inhibitors; further: on the % scale 0 is the no-effect control and ±100 the full control effect; nearly all actives have a fitted effect of over 55% in size
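qHTS (up to 57 uM final) was run with 24 h compound exposure of reporter cells at 37 °C. Each well was multiplexed: SteadyGlo luminescence measured ATXN2-luciferase expression after a fluorogenic Gly-Phe-AFC viability readout (25 uM final).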
S2 tox = Viability Counterscreen for Primary qHTS for Inhibitors of ATXN expression; AID 651635, 2014; Potency, µM (doses to about 56.7 µM), hits mostly cytotoxic; S2 cells (HEK-293 line with an ATXN2-luciferase reporter) viability, CellTiter-Fluor protease fluorescence, 24 h; 400,000 tested, 0.49% active; further: nearly all actives have a fitted effect of over 40% in size
TGFb inhibitor = qHTS for Inhibitors of TGF-b. HepG2 CAGA-GFP TGF-b/SMAD3 reporter, GFP fluorescence, 18 h; TGF-beta stimulated, 500 pg/mL final. Potency, µM (doses to about 46.1 µM), for the others: at the top dose activity, negative = inhibition, hits mostly inhibitors. 410,000 tested, 1.2% active; further: on the % scale 0 is the no-effect control and ±100 the full control effect; nearly all actives have a fitted effect of over 65% in size
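Inhibition was scored as loss of TGF-beta-induced (500 pg/mL final, 18 hours, 37 degrees C) GFP in HEPG2 cells carrying a CAGA-GFP reporter, in DMEM with 1% FBS. Well GFP was summed per cell; Activity was normalised to unstimulated and stimulated DMSO wells, then concentration-response fitting.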
HepG2 tox = qHTS for Inhibitors of TGF-b: Cytotox Counterscreen | 410,000 tested, 0.76% active | HepG2 CAGA-GFP viability, ATP luminescence, 18 h | Potency, µM (titrated, usually from 46.1 µM), without a hit: top-dose activity change, negative = cytotoxicity, actives largely listed as cytotoxic
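CellTiter-Glo luminescence gave cytotoxicity after 18 hours at 37 degrees C. The cells were HepG2 CAGA-GFP in 1% FBS DMEM, stimulated with 500 pg/mL TGF-beta after compound addition. %Activity was normalised to no-cell wells (complete cell-killing) and DMSO (no toxicity), and curves were fitted and classified.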
Apoferritin bind = qHTS Assay for Identification of Novel General Anesthetics; Ferritin light chain (Equus caballus), P02791; apoferritin/1-aminoanthracene competitive binding, fluorescence; Potency, µM (doses to about 77.5 µM), without a hit: at the top dose activity change, negative = displacement, usual class: inhibitors; 350,000 tested, 0.074% active; further: on the % scale 0 is the no-effect control and ±100 the full control effect; nearly all actives have a fitted effect of over 20% in size
Target sequence (P02791 2-175 limits assumed): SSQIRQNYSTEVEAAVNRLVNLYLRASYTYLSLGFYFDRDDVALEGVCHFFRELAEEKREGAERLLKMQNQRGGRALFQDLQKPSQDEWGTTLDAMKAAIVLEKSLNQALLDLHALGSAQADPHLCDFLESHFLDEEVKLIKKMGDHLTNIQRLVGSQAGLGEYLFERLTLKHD
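Horse-spleen apoferritin (10 uM) was mixed with 50% saturated 1-aminoanthracene in PBS, exposed to compounds for 10 min at room temperature, and read for fluorescence (ex 380 nm, em 535 nm). Competitive displacement was fitted with a four-parameter Hill equation.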
Starred values were filed as active, the others as inactive; i = inactive; ? = inconclusive; . = no result shown; ! = not active in a repeat; [ ] = remark or other dose. Sampled rows, rich in hits. Any-hit rate of the full collection: about 2.4%. The call rests on the fitted dose curve; in most records, active means well fitted curve in the direction sought with a large enough effect; inconclusive means small, poorly fitted or top-dose-only effect, or another doubt; inactive means no such curve, though single readings can be large; an effect the other way counts as inactive or inconclusive. Potency means the concentration at half of the fitted maximal effect.

SMILES	ATXN2 expr inh	S2 tox	TGFb inhibitor	HepG2 tox	Apoferritin bind
COc1c(C)cnc(Cn2cnc3c(Cl)nc(N)nc32)c1C	0.19µM*	.	.	.	.
CCN(CC)C(=O)[C@H]1C[C@H](CC(=O)NCCCN(C)C)C(=O)N2CCc3c([nH]c4ccc(Cl)cc34)[C@]12C	0%	i	?	-42%	.
CCOC(=O)c1ccc(N2C(=O)c3n[nH]c(C)c3C2c2ccc(OCC)cc2)cc1 (stereo not drawn)	?	?	11µM*	-117%	?
CCCCCCN1C[C@H](n2cc(C3CC3)nn2)[C@@H](O)C[C@@H]1c1ccc(OC)cc1	?	25µM*	?	-99%	.
CCCOc1ccc2c(c1)CC[C@@H]1[C@@H]2CC[C@]2(C)C(OC)CC[C@@H]12 (stereo partly drawn)	1%	i	.	.	.
O=C(CC(c1ccccc1)c1cc(Br)ccc1O)NCC1(c2ccccc2)CCCC1 (stereo not drawn)	?	35µM*	18µM*	-99%	-8%
CCC(C)(C)c1ccc(OCCCC[n+]2cccc(C)c2)c(C(C)(C)CC)c1	?	?	10µM*	-196%	?
COc1ccccc1CNS(=O)(=O)c1cc(C(=O)Nc2cccc(C(F)(F)F)c2)ccc1F	.	.	11µM*	-18%	?
COc1cc2c(NC3CCN(C(C)C)CC3)nc(C3CCCCC3)nc2cc1OCCCN1CCCC1	22µM*	.	.	.	.
Cc1nnc(N2CCCC(C(=O)NCc3ccccc3F)C2)c2nn(-c3ccccc3)c(C)c12 (stereo not drawn)	-21%	i	14%	0%	-9%
C/C=C(\NNC(C)=O)c1ccc(O)cc1	.	.	1%	-4%	.
COc1ccccc1C1(O)CCN(CCCn2c3ccccc3c3ccccc32)CC1	.	.	.	.	0%
CCCCOc1ccccc1NC(=O)Cn1c(-c2nonc2N)nc2ccccc21	?	14µM*	?	-20%	-14%
O=C(Cn1nc(-c2ccc(Cl)cc2)ccc1=O)NCCc1ccccc1	-12%	i	-8%	-13%	7.9µM*
CCC(=O)Oc1ccc2c(c1)CC[C@@H]1[C@@H]2CC[C@]2(C)[C@@H](OC(=O)CC)CC[C@@H]12	.	i	.	.	.
Oc1cccc(-c2c3nc(c(-c4cccc(O)c4)c4ccc([nH]4)c(-c4cccc(O)c4)c4nc(c(-c5cccc(O)c5)c5ccc2[nH]5)CC4)C=C3)c1	-1%	7.1µM*	.	.	.
O=C(O)CCCCNCc1ccccc1	3%	i	4%	-10%	1%
Cc1ccc2c(C(=O)CNc3nc(C)c(C)s3)c(C)[nH]c2c1	.	.	?	-34%	.
Nc1cc2nc3ccccc3oc-2cc1=O	-15%	?	?	4.5µM*	4%
Cc1ccc(OC(=O)c2oc3ccc(F)cc3c2C)c(C)c1	?	18µM*	-5%	6%	?
COc1ccc(OC)c(CCNC(=O)c2cc3c(-c4ccccc4F)nn(C)c3s2)c1	25µM*	?	?	-41%	37%
Cc1cccc(-n2ncc(C(=O)N3CCN(C4CCCCC4)CC3)c2C2CCN(C(=O)OC(C)(C)C)CC2)c1	.	.	8.9µM*	-18%	1%
Cc1cc(C(Br)(Br)Br)nc2ccccc12	.	.	?	11µM*	.
COC(=O)c1ccc2nc(Nc3nc4ccc(F)cc4s3)sc2c1	?	i	18µM*	-35%	21%
CCCC(c1nnnn1Cc1ccc2c(c1)OCO2)N1CCC(C(N)=O)CC1 (stereo not drawn)	-4%	i	-2%	20µM*	-3%
SMILES	ATXN2 expr inh	S2 tox	TGFb inhibitor	HepG2 tox	Apoferritin bind
Nc1c(Cl)cc(C2=NCCn3c2c2ccc([N+](=O)[O-])cc2[n+]3[O-])cc1Cl	?	?	11µM*	-35%	.
FC(F)(F)c1ccccc1Cc1c(-c2ccc(Cl)cc2)nc2ccc(Cl)cn12	58%	i	?	-40%	.
COc1ccc(O)c(/C=N/NC(=O)c2ccc(OCc3cccc(Br)c3)cc2)c1	3.2µM*	?	-5%	-38%	-19%
CCN(CC)S(=O)(=O)c1ccc(C(=O)NNC(=O)C2CCN(S(=O)(=O)c3ccc(Cl)cc3)CC2)cc1	9%	i	-6%	6%	-1%
Oc1c(Br)cc(Br)c2cccnc12	22µM*!	?	?	-54%	-13%
COc1cc(/C=C2\C=Cc3ccccc32)cc(OC)c1OC	.	.	48%	-26%	.
CCC1CN(CCNC(=O)c2ccccc2-n2cccn2)Cc2cc(OC)ccc2O1 (stereo not drawn)	.	i	.	.	.
COC(=O)c1ccc(C(=O)N2CCc3c(C(=O)NC(C)c4ccco4)c(OC)cc(=O)n3CC2)cc1 (stereo not drawn)	.	i	.	.	.
Cc1cc(C(=O)Nc2ccccc2-c2nc(CNC(=O)c3sc(C)nc3C)c(C)o2)c(C)o1	.	i	.	.	.
CC(C)CC(CSc1ccc(Br)cc1)N1CCN(CC(C)C)CCC1=O (stereo not drawn)	.	.	?	-35%	-18%
CCN(CC)C(=O)c1ccc(Nc2nnc(-c3ccc(C)c(S(=O)(=O)NC)c3)c3ccccc23)cc1	-15%	i	11µM*	-82%	64%
O=C1NC(=O)C(Cc2ccccc2F)(C2CCN(Cc3cccn3-c3cccnc3)CC2)N1 (stereo not drawn)	.	i	.	.	.
CN1CCN(CCCNC(=O)c2ccc(/C=C3\Oc4ccccc4N(Cc4ccccc4F)C3=O)cc2)CC1	.	20µM*	18µM*	-106%	1%
O=C(CS(=O)Cc1ccco1)NCC=CCOc1cc(CN2CCCCC2)ccn1 (stereo not drawn)	63%	.	.	.	.
CCOC(=O)C1CCN(C2=C(NS(=O)(=O)c3ccc(Br)cc3)C(=O)c3ccccc3C2=O)CC1	.	18µM*	18µM*	-101%	?
Cc1ccc(C)c(NC(=O)c2cc(S(=O)(=O)NCCC3=CCCCC3)ccc2F)c1	.	.	?	-20%	-4%
COCCNc1nc(NCc2ccccc2F)c2sccc2n1	?	?	0%	-37%	.
CCc1ccccc1NC(=O)C(CC)Sc1nc2cc3c(cc2c(=O)n1Cc1ccco1)OCO3 (stereo not drawn)	16µM*	18µM*	6%	-6%	-3%
CCCC(=O)N1CCCC(c2cc(C(=O)Nc3ccccc3)no2)C1 (stereo not drawn)	11µM*	i	1%	10µM*	.
C[C@@H](C(=O)O)c1ccc(-c2ccccc2)c(F)c1	.	.	.	.	-13%[29.3 µM]
COc1ccc(CCNC(=O)c2coc(=O)c(Br)c2)cc1	?	.	18µM*	13µM*	1%
O=C(c1ccc(Cl)nc1)c1cccs1	-13%	i	18%	20%	-4%
COc1ccc(C2C3C=CCCC3(C)C(=O)N2Cc2ccccc2)cc1Cl (stereo not drawn)	.	.	14µM*	-43%	57%
